Consider six compounds from the supplement of paper PMC9694430.

Common to all, as to assay: thermal shift delta Tm vs DMSO control; higher = stronger stabilization (binding)
Holding throughout (details): 12.5 µM; protein concentration 2 µM

One test concerns LOC_OS01G01410-cb001. An outline of the steps: (§1)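 Heating from 25°C to 95°C at 0.05°C/s, fluorescence was recorded for 19.5 μl wells of 2 μM E. coli-expressed, purified rice kinase domain in 100 mM potassium phosphate pH 7.5, 150 mM NaCl, 10% glycerol and 5 × SYPRO Orange with compound in DMSO. Boltzmann fits gave melting temperatures for this differential scanning fluorimetry assay. The shift reported is the mean of three replicates against the DMSO-only protein.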

The next test has as its system LOC_OS01G02750-cb003. Put shortly:
as §1

In the next test the test system is LOC_OS01G10900-cb004. Put shortly:
as §1

Another test relates to LOC_OS01G13800-cb001. An outline of the steps:
as §1

For a further test, the system named is LOC_OS01G14860-cb001. Put shortly: as §1
Another test has as its system LOC_OS01G21960-cb002. Put shortly: as §1
Another test relates to LOC_OS01G39600-cb002. An outline of the steps: as §1
In a further test the test system is LOC_OS01G48390-cb002. Put shortly:
as §1

In a further test the test system is LOC_OS01G51400-cb002. An outline of the steps:
as §1

A further test concerns T1, LOC_OS01G52050-cb004.
T1 sequence (whole entry): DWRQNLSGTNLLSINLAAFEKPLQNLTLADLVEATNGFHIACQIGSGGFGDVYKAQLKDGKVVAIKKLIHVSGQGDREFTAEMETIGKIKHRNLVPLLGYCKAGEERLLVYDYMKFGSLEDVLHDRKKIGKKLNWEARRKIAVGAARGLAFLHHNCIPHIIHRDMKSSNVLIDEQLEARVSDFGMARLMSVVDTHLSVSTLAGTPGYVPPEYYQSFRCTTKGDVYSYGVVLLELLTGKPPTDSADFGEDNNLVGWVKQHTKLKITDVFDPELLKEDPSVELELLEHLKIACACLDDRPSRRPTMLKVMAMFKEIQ
Put shortly: as §1

A further test relates to LOC_OS01G57100-cb003. Put shortly:
as §1

Another test relates to LOC_OS01G60330-cb001. An outline of the steps: as §1
Another test concerns LOC_OS01G60700-cb002. Put shortly: as §1
A further test deals with LOC_OS01G63280-cb003. Put shortly: as §1
In a further test the test system is LOC_OS01G67340-cb003. An outline of the steps: as §1
The subject of a further test is LOC_OS01G70970-cb002. An outline of the steps: as §1
For another test, the system named is LOC_OS02G07810-cb001. An outline of the steps:
as §1

For another test, the system named is LOC_OS02G08530-cb003. Put shortly: as §1
In a further test the test system is LOC_OS02G14120-cb001. Put shortly:
as §1

Another test has as its system LOC_OS02G17970-cb001. An outline of the steps: as §1
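Also: purified Escherichia coli-expressed rice kinase domain construct.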

On to `Cc1ccc(C(=O)Nc2ccc(CN3CCN(C)CC3)c(C(F)(F)F)c2)cc1C#Cc1cnc2[nH]ncc2c1` [GZD824 Dimesylate], for which the “thermal shift delta Tm” value is 4.32 °C with LOC_OS01G01410-cb001; 3.52 °C in the test with LOC_OS01G02750-cb003; 5.49 °C in the test with LOC_OS01G10900-cb004; -0.24 °C in the test on LOC_OS01G13800-cb001; 6.49 °C in the test with LOC_OS01G14860-cb001; 1.24 °C with LOC_OS01G21960-cb002. In addition, the “thermal shift delta Tm” value stood at 22.8 °C with LOC_OS01G39600-cb002; 2.71 °C in the test with LOC_OS01G48390-cb002; 0.45 °C with LOC_OS01G51400-cb002; 3.71 °C with LOC_OS01G52050-cb004; 1.83 °C in the test with LOC_OS01G57100-cb003; 4.46 °C in the test with LOC_OS01G60330-cb001. In addition, the “thermal shift delta Tm” value with LOC_OS01G60700-cb002 was 1.12 °C; in the test with LOC_OS01G63280-cb003, 16.6 °C; in the test with LOC_OS01G67340-cb003, 2.51 °C; in the test with LOC_OS01G70970-cb002, 5.22 °C; in the test on LOC_OS02G07810-cb001 it was 0.8 °C; with LOC_OS02G08530-cb003 it was 3.54 °C. Also, the results for the “thermal shift delta Tm” value in the test with LOC_OS02G14120-cb001 and in the test on LOC_OS02G17970-cb001 were 4.33 °C and 0.61 °C, respectively.
In the case of `CCc1cc(Nc2nccc(-c3c(-c4ccc(OC)c(C(=O)Nc5c(F)cccc5F)c4)nc4ccccn34)n2)c(OC)cc1N1CCC(N2CCN(S(C)(=O)=O)CC2)CC1`, the “thermal shift delta Tm” value in the test with LOC_OS01G01410-cb001 is 1.23 °C; in the test with LOC_OS01G02750-cb003 it was -0.77 °C; in the test on LOC_OS01G10900-cb004 it was 0.34 °C; in the test with LOC_OS01G13800-cb001 it was 0.56 °C; with LOC_OS01G14860-cb001, 0.33 °C; in the test on LOC_OS01G21960-cb002, 1.05 °C. The “thermal shift delta Tm” value in the test with LOC_OS01G39600-cb002 amounted to 1.04 °C; in the test on LOC_OS01G48390-cb002, 0.41 °C; in the test on LOC_OS01G51400-cb002 it was 0.3 °C; in the test on LOC_OS01G52050-cb004 it was 0.04 °C; with LOC_OS01G57100-cb003, 1.35 °C; with LOC_OS01G60330-cb001, 0.65 °C. The “thermal shift delta Tm” value came to 1.19 °C with LOC_OS01G60700-cb002; 0.43 °C in the test with LOC_OS01G63280-cb003; 0.06 °C in the test with LOC_OS01G67340-cb003; 0.26 °C in the test with LOC_OS01G70970-cb002; 0.77 °C in the test on LOC_OS02G07810-cb001; 0.82 °C in the test with LOC_OS02G08530-cb003. The figures for the “thermal shift delta Tm” value in the test on LOC_OS02G14120-cb001 and in the test on LOC_OS02G17970-cb001 were 0.04 °C and 0.47 °C, respectively.
`CN(C[C@@H]1COCCO1)S(=O)(=O)Nc1ccc2ccc3ncc(-c4cnn(C)c4)cc3c(=O)c2c1`: the “thermal shift delta Tm” value in the test on LOC_OS01G01410-cb001 was 2.9 °C; in the test with LOC_OS01G02750-cb003 it was 3.39 °C; in the test with LOC_OS01G10900-cb004, 1.59 °C; in the test on LOC_OS01G13800-cb001, -0.75 °C; with LOC_OS01G14860-cb001 it was 0.52 °C; in the test with LOC_OS01G21960-cb002 it was 1.85 °C. For the same compound, the “thermal shift delta Tm” value in the test with LOC_OS01G39600-cb002 turned out to be 2.41 °C; in the test on LOC_OS01G48390-cb002 it was 0.37 °C; in the test with LOC_OS01G51400-cb002, 0.29 °C; with LOC_OS01G52050-cb004, 10.3 °C; in the test on LOC_OS01G57100-cb003, 2.19 °C; with LOC_OS01G60330-cb001 it was 0.33 °C. The “thermal shift delta Tm” value in the test on LOC_OS01G60700-cb002 is 1.15 °C; in the test on LOC_OS01G63280-cb003 it was 1.83 °C; in the test with LOC_OS01G67340-cb003, 0.51 °C; in the test on LOC_OS01G70970-cb002 it was 9.99 °C; in the test on LOC_OS02G07810-cb001, 1.23 °C; in the test on LOC_OS02G08530-cb003, 1.58 °C. In addition, the “thermal shift delta Tm” value with LOC_OS02G14120-cb001 turned out to be 8.53 °C; in the test with LOC_OS02G17970-cb001, 0.59 °C.
For `c1cncc(CN2CCC(n3ncc4c(N5CCOCC5)nc(-c5ccc6[nH]ccc6c5)nc43)CC2)c1`, the “thermal shift delta Tm” value in the test with LOC_OS01G01410-cb001 is 0.33 °C; in the test with LOC_OS01G02750-cb003, -0.32 °C; with LOC_OS01G10900-cb004, 0.65 °C; in the test on LOC_OS01G13800-cb001 it was 0.33 °C; in the test on LOC_OS01G14860-cb001, 0.21 °C; with LOC_OS01G21960-cb002 it was 0.55 °C. For the same compound, the “thermal shift delta Tm” value in the test with LOC_OS01G39600-cb002 is 0.03 °C; in the test with LOC_OS01G48390-cb002 it was 0.18 °C; with LOC_OS01G51400-cb002, 0.45 °C; in the test on LOC_OS01G52050-cb004, -0.01 °C; in the test with LOC_OS01G57100-cb003 it was 2.55 °C; in the test with LOC_OS01G60330-cb001, 0.61 °C. Besides, the “thermal shift delta Tm” value with LOC_OS01G60700-cb002 is 0.71 °C; in the test on LOC_OS01G63280-cb003, 0.09 °C; in the test on LOC_OS01G67340-cb003, -0.04 °C; in the test with LOC_OS01G70970-cb002 it was 0.4 °C; in the test with LOC_OS02G07810-cb001 it was 0.62 °C; with LOC_OS02G08530-cb003 it was 0.57 °C. The “thermal shift delta Tm” value with LOC_OS02G14120-cb001 was 0.15 °C; in the test on LOC_OS02G17970-cb001, 0.27 °C.
As to `Clc1ccc(C2(c3ccc(-c4cn[nH]c4)cc3)CCNCC2)cc1`, the “thermal shift delta Tm” value stood at 0.09 °C in the test with LOC_OS01G01410-cb001; 0.73 °C with LOC_OS01G02750-cb003; 0.17 °C with LOC_OS01G10900-cb004; 0.44 °C in the test with LOC_OS01G13800-cb001; 0.54 °C in the test with LOC_OS01G14860-cb001; 0.46 °C in the test with LOC_OS01G21960-cb002. For the same compound, the “thermal shift delta Tm” value was -0.39 °C in the test on LOC_OS01G39600-cb002; 0.45 °C in the test with LOC_OS01G48390-cb002; 0 °C in the test with LOC_OS01G51400-cb002; 0.38 °C in the test on LOC_OS01G52050-cb004; 1.65 °C with LOC_OS01G57100-cb003; 0.98 °C with LOC_OS01G60330-cb001. Further, the “thermal shift delta Tm” value is 0.54 °C in the test on LOC_OS01G60700-cb002; 0.22 °C in the test on LOC_OS01G63280-cb003; -0.1 °C in the test on LOC_OS01G67340-cb003; 0.01 °C with LOC_OS01G70970-cb002; 1.21 °C with LOC_OS02G07810-cb001; 0.59 °C in the test on LOC_OS02G08530-cb003. The “thermal shift delta Tm” value stood at 0.25 °C in the test on LOC_OS02G14120-cb001 and 1.03 °C in the test on LOC_OS02G17970-cb001.
`C=CC(=O)N[C@H]1CCOC[C@H]1Nc1ncc2cc(-c3c(Cl)c(OC)cc(OC)c3Cl)ccc2n1`: the “thermal shift delta Tm” value with LOC_OS01G01410-cb001 is 0.19 °C; with LOC_OS01G02750-cb003, -0.27 °C; in the test on LOC_OS01G10900-cb004, 2.28 °C; in the test with LOC_OS01G13800-cb001 it was -0.14 °C; with LOC_OS01G14860-cb001 it was 0.4 °C; with LOC_OS01G21960-cb002 it was 0.24 °C. The “thermal shift delta Tm” value with LOC_OS01G39600-cb002 was -0.48 °C; in the test with LOC_OS01G48390-cb002 it was 0.49 °C; in the test with LOC_OS01G51400-cb002, -0.01 °C; in the test on LOC_OS01G52050-cb004 it was 1.84 °C; with LOC_OS01G57100-cb003, 2.49 °C; in the test on LOC_OS01G60330-cb001 it was -0.43 °C. Besides, the “thermal shift delta Tm” value was -0.29 °C in the test with LOC_OS01G60700-cb002; -0.43 °C in the test on LOC_OS01G63280-cb003; -0.17 °C in the test with LOC_OS01G67340-cb003; -0.04 °C with LOC_OS01G70970-cb002; -1.01 °C in the test on LOC_OS02G07810-cb001; 0.62 °C in the test on LOC_OS02G08530-cb003. Further, the entries for the “thermal shift delta Tm” value in the test on LOC_OS02G14120-cb001 and with LOC_OS02G17970-cb001 were 0.55 °C and -0.41 °C, respectively.
